Only some compounds are listed: those with a hit (about 1.7% of all), similar ones and a draw of the others.
Fh CTSL1 inh = cathepsin L1 inhibition, PFM18AAP counter-screen; recombinant F. hepatica cathepsin L1, Z-Leu-Arg-MCA fluorescence; inhibition, % at 5.96 µM; actives 0.49% (n = 300,000); AID 1906;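 active = inhibition above the mean of all tested compounds plus 3 SD, set per screening campaign, cut at about 17% in these data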;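 note: 0% = plate median of test compound wells and 100% = 1 µM Z-Phe-Ala-diazomethylketone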
m5-HT2A agonist = agonists of mouse serotonin 5-HT2A receptor (HTR2A); AID 624169; actives 0.66% (n = 360,000); CHO-K1 mHTR2A beta-arrestin complementation, luminescence; percent of 30 µM serotonin response; activation, % at 7.6 µM; P35363;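 active = activation above a run cutoff, the mean activation of all tested compounds plus 3 SD, cut at about 14% in these data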;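 note: 0% = plate median of compound wells and 100% = 30 µM serotonin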
HDAC3 inhib = inhibitors of human histone deacetylase 3 | inhibition, % at 8.3 µM | AID 2718 | recombinant HDAC3, fluorogenic peptide/trypsin coupled, fluorescence | actives 0.15% (n = 320,000) | O15379; in the data active = inhibition above about 26%, passing the limit was not always enough
LANA-H2B inh = blocks KSHV LANA binding to histone H2A/H2B; Q9QR71; cell-free LANA-H2A/H2B peptide, fluorescence polarization; inhibition, % (concentration not given with the values); actives 0.6% (n = 320,000); AID 2629; in the data active = inhibition mostly above about 10%, no sharp cut-off; inactive = mostly below about 6.7%
OPRM1 ag = counter-screen for mouse HTR2A agonists: human mu opioid receptor agonists. shares compounds with m5-HT2A agonist. U2OS OPRM1 beta-arrestin PathHunter, luminescence; DMSO 0%, DAMGO 9.3 µM 100%. activation, % at 9.3 µM. actives 5.3% (n = 2,300);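 active = mean activation above the mean of DMSO-only wells plus 3 SD, cut at about 0.5% in these data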
Target sequence (P35372 whole entry, looked up): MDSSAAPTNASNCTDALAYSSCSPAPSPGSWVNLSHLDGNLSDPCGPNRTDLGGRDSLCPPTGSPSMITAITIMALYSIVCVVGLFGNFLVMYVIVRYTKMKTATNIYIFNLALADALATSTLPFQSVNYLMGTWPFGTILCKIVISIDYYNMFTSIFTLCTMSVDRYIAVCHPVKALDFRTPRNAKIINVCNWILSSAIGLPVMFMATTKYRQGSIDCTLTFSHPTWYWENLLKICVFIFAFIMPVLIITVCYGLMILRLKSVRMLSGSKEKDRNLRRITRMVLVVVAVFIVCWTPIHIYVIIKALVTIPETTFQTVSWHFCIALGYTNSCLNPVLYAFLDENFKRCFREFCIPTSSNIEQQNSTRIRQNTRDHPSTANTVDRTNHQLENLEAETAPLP
HTR2A ag conf = mouse HTR2A agonism confirmed; CHO-K1 PathHunter beta-arrestin recruitment, luminescence; DMSO 0%, 30 µM serotonin 100%; actives 19% (n = 2,300); shares compounds with m5-HT2A agonist; activation, % at 7.6 µM;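 active = mean activation across triplicates above the hit threshold derived in the original primary screen, cut at about 15% in these data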
Numbers without * were called inactive; i = inactive; x = not tested or not shown.

SMILES	Fh CTSL1 inh	m5-HT2A agonist	HDAC3 inhib	LANA-H2B inh	OPRM1 ag	HTR2A ag conf
Cn1c(=O)c2c(ncn2CC(=O)Nc2nnc(Cc3ccccc3)s2)n(C)c1=O	-2.4	2.6	-7.6	-3.3	x	x
CC(=O)c1ccc(NC(=O)CCNS(=O)(=O)c2cccc3nonc23)cc1	-43.1	36.1*	-4.3	3.1	-0.7	-4.3
CC(C)OC(=O)NC(Nc1ccccc1C(=O)O)(C(F)(F)F)C(F)(F)F	-1.4	21.9*	-10.9	-13.0	0.0	1.1
CCOC(=O)N1CCC(Nc2c(NCCCOC)c(=O)c2=O)CC1	-0.4	4.8	11.1	-2.6	x	x
CCOC(=O)C1=C(C)NC(=O)NC1c1ccc(-c2ccc(F)cc2)o1 (configuration not stated)	-0.3	-3.0	15.8	-1.0	x	x
Cc1nnc(SCC(=O)N(C)c2c(N)n(Cc3ccccc3)c(=O)[nH]c2=O)n1Cc1ccccc1	5.4	29.4*	-2.0	0.1	-0.7	-4.3
CC(C)(C)N(Cc1ccccc1)C(=O)COC(=O)CCN1C(=O)C2CC=CCC2C1=O (configuration not stated)	x	15.3*	x	x	-0.5	-2.2
Cc1ccccc1-n1c(SC(C)C(=O)NCC2CCCO2)nnc1-c1ccncc1 (configuration not stated)	x	15.2*	x	x	-0.3	-0.6
Cc1ccccc1CN1CCN(Cc2cc(=O)c3ccccc3[nH]2)CC1CCO (configuration not stated)	2.7	-4.0	-3.3	4.4	x	x
Cc1cc(C)n(CC(=O)NNC(=O)c2ccc(OC(F)(F)F)cc2)n1	x	6.0	-4.3	3.7	x	x
CC(C)[C@H](NC(=O)c1ccccc1Cl)C(=O)OCc1cc(=O)n2cc(Br)ccc2n1	6.6	2.6	1.4	-3.5	x	x
CCc1ccc(NC(=O)CCNS(=O)(=O)c2cccc3nonc23)cc1	-3.3	-2.0	-2.7	1.9	x	x
Cc1onc(-c2c(Cl)cccc2Cl)c1C(=O)N1CCOCC1	5.8	17.2*	4.0	-2.1	-0.4	-0.2
O=C(NCCc1c[nH]c2ccccc12)C(=O)NCC1OCCCN1S(=O)(=O)c1ccc(F)cc1 (configuration not stated)	1.1	-1.3	-9.0	-2.2	x	x
CCOC(=O)c1ccc(NC(=O)COc2ccc(-n3cnnn3)cc2)cc1	6.7	17.5*	5.3	-4.1	0.1	14.9*
Cc1cccc(OCc2nnc(SC(C)C(=O)O)n2Cc2ccccc2)c1 (configuration not stated)	-8.7	-0.1	-8.2	3.2	x	x
Cc1cccc(C(=O)N2CCN(Cc3ccc4c(c3)OCO4)CC2)c1	-4.1	14.8*	11.2	3.1	0.2	7.2
Cc1ccc(Nc2ncnc(N)n2)cc1	7.7	22.7*	-3.0	5.1	-0.3	-1.6
COCCCn1c(=NC(=O)c2ccncc2)c(C#N)cc2c(=O)n3cccc(C)c3nc21	-1.1	1.2	-84.3	4.8	x	x
CC(C)/C=C1\CCCCC1N(C)C(=O)NC(C)C (configuration not stated)	-2.8	28.1*	-10.0	2.5	-0.6	-6.1
CCOC(=O)c1c(C)[nH]c(C(=O)OCC(=O)NC2(C#N)CCCCC2)c1C	-8.9	0.7	14.3	-0.8	x	x
CCOc1ccc(/C=C\c2nc(O)c([N+](=O)[O-])c(=O)[nH]2)cc1OCC	1.0	14.6*	1.1	-4.5	-0.6	-2.6
O=C(NCc1ccccc1)C1C(c2ccccc2)=Nc2ccccc2N1C(=O)c1cnccn1 (configuration not stated)	x	14.4*	x	x	-0.5	0.4
O=C(O)C1CCCN(C(=O)c2cccc3ccccc23)C1 (configuration not stated)	-0.9	2.8	5.0	-3.5	x	x
Cc1ccc(O)c(CCc2ccc(O)cc2)n1	1.0	0.2	4.2	6.1	x	x
SMILES	Fh CTSL1 inh	m5-HT2A agonist	HDAC3 inhib	LANA-H2B inh	OPRM1 ag	HTR2A ag conf
CC1(C(=O)NS(=O)(=O)c2ccccc2Cl)CCN1C(=O)C1CCCCC1 (configuration not stated)	x	6.4	x	x	x	x
Cn1nc(C(C)(C)C)cc1C(=O)N1CCCCC1c1cc(C(=O)N2CCOCC2)no1 (configuration not stated)	x	-2.0	x	x	x	x
O=C(CCN1C(=O)c2cccc3cccc(c23)C1=O)NCc1ccco1	0.2	15.5*	1.8	0.9	-0.5	-1.6
CC(=O)c1ccc(NC(=O)C(C)O/N=C(\N)c2ccccc2)cc1 (configuration not stated)	x	15.2*	-1.1	-4.7	-0.5	-4.4
CN1CCc2cccc3c2C1Cc1ccc(O)c(O)c1-3 (configuration not stated)	-2.4	44.5*	1.9	6.0	0.6*	135.0*
O=C1c2ccccc2C(=O)C12OC(c1ccccc1)C1(C(=O)c3ccccc3C1=O)C2c1ccc([N+](=O)[O-])cc1 (configuration not stated)	1.2	-4.2	16.6	-1.8	x	x
O=S(=O)(NCc1ccc(F)cc1)c1cc(Br)ccc1Br	x	18.1*	8.8	-0.7	0.3	-0.2
COc1ccc(-c2cc(C(=O)Nc3ccc(NC(C)=O)cc3)[nH]n2)c(C)c1	x	20.8*	x	x	-0.5	-7.0
O=C(NC1CCCCC1)C(c1ccc(C(F)(F)F)cc1)n1c(=O)c(-c2cc3ccccc3[nH]2)nc2ccccc21 (configuration not stated)	x	-3.0	x	x	x	x
COCCCNC(=O)C[C@H]1C[C@H](C(=O)N2CCOCC2)[C@@]2(CCC3CCCC3)c3[nH]c4cc(-c5ccco5)ccc4c3CCN2C1=O	x	15.5*	x	x	-0.6	-2.7
CC(=O)N1Cc2ccccc2CC1C(=O)NCc1ccccc1F (configuration not stated)	-3.8	15.9*	0.1	-0.9	-0.3	-1.4
Cc1ccccc1C(=O)Nc1cccc(-c2cn3ccccc3n2)c1	-1.8	15.9*	-1.4	0.5	-0.4	-4.9
CSCCC(NS(=O)(=O)c1cc(C(=O)O)ccc1Cl)C(=O)O (configuration not stated)	-2.4	2.6	-3.7	-2.4	x	x
CCOC(=O)CN1CCS(=O)(=O)CC1	-0.5	16.2*	-0.7	-3.5	0.1	2.4
O=C(NCC1CCCCC1)c1cc(S(=O)(=O)N2CCOCC2)ccc1F	x	15.2*	-1.2	i	-0.7	-1.5
OC(CN1CCNCC1)Cn1c2ccccc2c2ccccc21 (configuration not stated)	-14.0	17.8*	-1.9	2.7	-0.5	6.0
CC1CCN(C(=O)COC(=O)C23CC4CC(CC(O)(C4)C2)C3)CC1	x	-1.4	-1.0	-0.6	x	x
Cc1nc2c(cc1NC(=O)C(C)(C)C)nc(C)n2Cc1ccccc1	-3.6	20.5*	-0.3	1.1	-0.4	-3.9
C[C@H](CO)N1C[C@H](C)[C@@H](CN(C)C(=O)Nc2ccc3c(c2)OCO3)Oc2ccc(NS(=O)(=O)c3ccccc3)cc2C1=O	x	15.1*	1.1	-0.1	-0.7	-3.3
CCC(c1nnnn1-c1c(C)cccc1C)N1CCN(C/C=C/c2ccccc2)CC1 (configuration not stated)	x	27.1*	x	x	0.1	78.4*
O=C(COC(=O)C1C2CC3OC(=O)C1C3C2)Nc1cccc(C(F)(F)F)c1 (configuration not stated)	-6.8	-6.0	-3.9	-1.5	x	x
